# From PubChem BioAssay (EPA / NIEHS)
# Several values for one entry are separate records, joined by “and”; a condition that tells them apart may be missing. Identical values can stand only once. Inconclusive results are not listed. Activity calls are given as the source filed them. The calls were made as follows, unless noted: active = hit-call score of the fitted dose curve at least 0.9, where 1 is the maximum; inactive = score below 0.9.
# Assays:
# [1] = CCTE_Deisenroth_5AR_NBTE_donor: CCTE's 5alpha-reductase NanoBRET Target Engagement Assay […], Deisenroth Lab (AID 2284319); details: actives raise or lower the signal
# Outline: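 SRD5A2-NanoLuc, HEK293T, 20 h expression. Chemical 10 nM - 29.9 uM, 8 conc, duplicate; 3 h preincubation + 2 h testosterone tracer. Nano-Glo substrate plus extracellular NanoLuc inhibitor; donor lum 460 nm. DMSO baseline, bidirectional fit.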
# [2] = CCTE_Deisenroth_5AR_NBTE_acceptor: CCTE's 5alpha-reductase NanoBRET Target Engagement Assay - Autofluorescence Screen, Deisenroth Lab (AID 2284321); details: actives raise or lower the signal;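 also: compound fluorescence in the acceptor channel under 460 nm excitation flags autofluorescence artifacts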
# Outline: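 Chemicals diluted to a nominal 100 uM in DMSO were scanned at 460 nm excitation. Samples were read in three independent runs (n=3). Gain or loss of acceptor signal was fitted relative to DMSO.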
# [3] = test system: SRD5A2 (gene 6716); experiment: CCTE_Deisenroth_5AR_NBTE_ratio: CCTE's 5alpha-reductase NanoBRET Target Engagement Assay - Ratio, Deisenroth Lab (AID 2284322); details: actives raise or lower the signal
# Outline: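 HEK293T transiently expressing SRD5A2-NanoLuc; cells exposed to chemical (8-point, 10 nM - 29.9 uM) for 5 h total, testosterone tracer added for final 2 h. NanoBRET acceptor/donor ratio (650/460 nm), bidirectional fit vs DMSO.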
# [4] = read-out: CD69, CD69 (gene 969); experiment: BSK_LPS_CD69: BioMAP Diversity Plus: LPS Assay for CD69 Biomarker Activity (AID 2284303); details: primary human HUVEC with PBMC
# Outline: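 Human umbilical vein endothelial cells co-cultured with PBMC under LPS stimulation, chemical exposure 24 h; cell-surface CD69 measured by ELISA and fitted in the positive direction versus DMSO.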
# [5] = test system: IYD (gene 389434); experiment: CCTE_GLTED_hIYD: CCTE's human Iodotyrosine Deiodinase (xIYD) Inhibition Assay, Great Lakes Toxicology and Ecology Division (GLTED) Lab (AID 2284317; active = hit-call score of the fitted dose curve at least 0.9, where 1 is the maximum;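 also: cell-free human IYD enzyme made in baculovirus insect cells; iodide freed from monoiodotyrosine measured by cerium arsenite color change at 420 nm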)
# Outline: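 hIYD: baculovirus-expressed human IYD deiodinated monoiodotyrosine for 3 h with test chemical; free iodide was measured by Sandell-Kolthoff absorbance at 420 nm and normalized to MNT and DMSO/NaOH controls.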
# [6] = CCTE_Mundy_HCI_iCellGluta_NOG_NeuriteLength: CCTE's Neurite Outgrowth Assay in iCellGluta cells for Neurite Length, Mundy Lab (AID 2284318; active = hit-call score of the fitted dose curve at least 0.9, where 1 is the maximum)
# Outline: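 Automated high-content imaging of betaIII-tubulin (Alexa Fluor-488) and Hoechst-stained cells gave neurite length, normalized to the DMSO baseline.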
# [7] = test system: TTR (gene 7276); experiment: CCTE_GLTED_hTTR_0.5uM: CCTE's human Transthyretin (hTTR) Inhibition Assay, with 0.5uM TTR, Great Lakes Toxicology and Ecology Division (GLTED) Lab (AID 2284320)
# Outline: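 Cell-free displacement assay in which human TTR at 0.5 uM was incubated with test chemical for 2 h. Displacement of the ANSA probe was read by fluorescence at 380 nm excitation/475 nm emission. Loss of signal was fitted in the positive direction versus DMSO.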
# [8] = VALA_TUBHUV_Agonist_CellCount: Viability Assessment in the VALA Sciences human Umbilical Vein Endothelial Tubule Formation (TUBHUV) Agonism Assay (AID 2284309; active = hit-call score of the fitted dose curve at least 0.9, where 1 is the maximum)
# Outline: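 HUVEC co-cultured 1:3 with HDF for 3 days in 10 ng/ml VEGF, then compounds added in VEGF medium for a further 3 days (72 h). Nuclear-stain/CD31 imaging cell count. Positive-direction fit versus 0.1% DMSO vehicle.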
# [9] = VALA_TUBIPS_Antagonist_TubuleLength: VALA Sciences human iPS-derived Endothelial Tubule Formation (TUBIPS) Antagonist Assay (AID 2284313; active = hit-call score of the fitted dose curve at least 0.9, where 1 is the maximum)
# Outline: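 Cells grown 3 days with 10 ng/ml VEGF, then exposed to compounds in VEGF medium for another 3 days. After fixation, nuclear stain and CD31 immunofluorescence imaging gave mean total tubule length against 0.1% DMSO; suramin (100 uM) inhibition control.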
# [10] = VALA_TUBHUV_Antagonist_TubuleLength: VALA Sciences human Umbilical Vein Endothelial Tubule Formation (TUBHUV) Antagonism Assay (AID 2284325; active = hit-call score of the fitted dose curve at least 0.9, where 1 is the maximum)
# Outline: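 HUVEC–HDF co-culture (1:3) pre-grown 3 days with 10 ng/ml VEGF, then 3 days with compound plus VEGF. Fixed, nuclear and CD31 stained; total tubule length by imaging versus 0.1% DMSO; suramin 100 uM positive control.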
# [11] = IUF_NPC2a_radial_glia_migration_72hr: Leibniz Research Institute for Environmental Medicine (IUF) 72-hour Neural Progenitor Cell Migration Assay for Radial Glia Migration (NPC2a) (AID 2284299)
# Outline: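 Human fetal neural progenitor spheres (0.3 mm) plated on poly-D-lysine/laminin in N2 differentiation medium and exposed from day 0 at 7 concentrations; radial glia migration distance from sphere edge measured at 72 h on brightfield images, mean of four directions, vs DMSO.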
# [12] = IUF_NPC2b_neuronal_migration_120hr: Leibniz Research Institute for Environmental Medicine (IUF) 120-hour Neural Progenitor Cell Migration Assay for Neuron Migration (NPC2b) (AID 2284300)
# Outline: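 Neurons identified by TUBB3 immunostaining and Hoechst nuclei; migration distance measured automatically on fixed wells at 120 h, normalized to glia migration. Exposure spanned five days of differentiation in N2 medium, seven test concentrations.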
# [13] = IUF_NPC3_neuronal_differentiation_120hr: Leibniz Research Institute for Environmental Medicine (IUF) 120-hour Neuronal Differentiation Assay (NPC3) (AID 2284301)
# Outline: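 Human fetal (GW 16-19) neural progenitor spheres (0.3 mm) plated on poly-D-lysine/laminin in N2 differentiation medium, exposed 120 h at 37C with half-medium renewal day 3; 7 concentrations. TUBB3+ cells as % of Hoechst nuclei, CNN-identified; DMSO baseline.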
# [14] = IUF_NPC4_neurite_length_120hr: Leibniz Research Institute for Environmental Medicine (IUF) 120-hour Neuronal Morphology Assay for Neurite Length (NPC4) (AID 2284302)
# Outline: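 Human fetal neural progenitor spheres (0.3 mm) plated on poly-D-lysine/laminin in N2 differentiation medium, exposed from day 0 for 120 h with half-medium refresh at day 3, 37C. Mean neurite length (um) of TUBB3-positive neurons from skeletonized immunostaining images; DMSO ≤0.1%.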
# [15] = IUF_NPC5_oligodendrocyte_differentiation_120hr: Leibniz Research Institute for Environmental Medicine (IUF) 120-hour Oligodendrocyte Differentiation Assay (NPC5) (AID 2284304; active = hit-call score of the fitted dose curve at least 0.9, where 1 is the maximum;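 also: primary human fetal neural progenitor spheres plated to migrate and differentiate; share of O4-positive cells among Hoechst nuclei found by CNN image analysis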)
# Outline: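 Human primary NPC neurospheres migrating and differentiating on laminin for 120 h under continuous compound exposure (serial dilution, solvent control). Endpoint: percent O4+ oligodendrocytes among Hoechst nuclei, detected by CNN image analysis, with DMSO as negative control.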
# [16] = IUF_NPC4_neurite_area_120hr: Leibniz Research Institute for Environmental Medicine (IUF) 120-hour Neuronal Morphology Assay for Neurite Area (NPC4) (AID 2284305; active = hit-call score of the fitted dose curve at least 0.9, where 1 is the maximum)
# Outline: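 Human fetal neural progenitor spheres (0.3 mm) plated on poly-D-lysine/laminin in N2 differentiation medium, exposed 120 h (7 concentrations, DMSO ≤0.1%, half-medium refresh day 3). Fixed, TUBB3 immunostained; mean neurite area per neuron by Omnisphero skeletonization.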
# [17] = IUF_NPC2-5_cytotoxicity_72hr: Cytotoxicity Assessment at 72 hours in the Leibniz Research Institute for Environmental Medicine (IUF) Neural Progenitor Cell Migration and Differentiation Assay for Cytotoxicity (NPC2-5) (AID 2284306; active = hit-call score of the fitted dose curve at least 0.9, where 1 is the maximum;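 also: LDH release into supernatant measured by resorufin fluorescence marking membrane damage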)
# Outline: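 Human fetal primary neural progenitor spheres (0.3 mm) plated on poly-D-lysine/laminin in N2 differentiation medium, exposed from day 0 at 37C. LDH-dependent resazurin-to-resorufin fluorescence in supernatant at 72 h; 7 concentrations, DMSO at most 0.1%.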
# [18] = IUF_NPC2-5_cytotoxicity_120hr: Cytotoxicity Assessment at 120 hours in the Leibniz Research Institute for Environmental Medicine (IUF) Neural Progenitor Cell Migration and Differentiation Assay (NPC2-5) (AID 2284307; active = hit-call score of the fitted dose curve at least 0.9, where 1 is the maximum)
# Outline: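 Fluorescence (RFU) from LDH-driven resazurin reduction in medium supernatants measured loss of membrane integrity after 120 h of compound exposure of differentiating primary human neural progenitor spheres on an extracellular matrix.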
# [19] = IUF_NPC2-5_cell_number_120hr: Cell Number Assessment at 120 hours in the Leibniz Research Institute for Environmental Medicine (IUF) Neural Progenitor Cell Migration and Differentiation Assay (NPC2-5) (AID 2284308);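 also: count of Hoechst-stained nuclei in migration zone around plated human neural progenitor spheres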
# Outline: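 Cell number is taken as all Hoechst-positive nuclei detected in the area into which cells migrate out of the sphere, scored at 120 h and referenced to DMSO solvent control, which was kept at no more than 0.1%.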
# [20] = IUF_NPC2-5_viability_120hr: Viability Assessment at 120 hours in the Leibniz Research Institute for Environmental Medicine (IUF) Neural Progenitor Cell Migration and Differentiation Assay (NPC2-5) (AID 2284312)
# Outline: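 Human fetal neural progenitor spheres (0.3 mm) plated on poly-D-lysine/laminin in N2 differentiation medium, exposed 120 h with half-medium refresh at day 3. Viability by alamar blue resazurin fluorescence; 7 concentrations, DMSO max 0.1%.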
structure (smiles),measurement,setting,value
Cc1cc(-c2ccc(N)c(C)c2)ccc1N,outcome,[1],inactive
same,outcome,[2],inactive
same,AC50,[3],50 µM (active)
NS(=O)(=O)C(F)(F)C(F)(F)C(F)(F)C(F)(F)C(F)(F)C(F)(F)C(F)(F)C(F)(F)F,AC50,[4],38.4 µM (active) and 24.5 µM (active)
same,AC50,[5],46.1 µM (active)
same,outcome,[6],inactive
same,AC50,[7],807 nM (active)
O=C(O)C(F)(F)C(F)(F)C(F)(F)C(F)(F)C(F)(F)C(F)(F)C(F)(F)C(F)(F)F,AC50,[4],41.8 µM (active) and 30 µM (active)
same,AC50,[5],91.2 µM (active)
same,AC50,[7],435 nM (active)
Oc1ccc(C(c2ccc(O)cc2)(C(F)(F)F)C(F)(F)F)cc1,AC50,[8],65.5 µM (active)
same,outcome,[9],inactive
same,outcome,[10],inactive
CC#Cc1cc(C)nc(Nc2ccccc2)n1,outcome,[5],inactive
CO/C=C(/C(=O)OC)c1ccccc1COc1cccc(C(F)(F)F)n1,AC50,[11],50 µM (active)
same,AC50,[12],50 µM (active)
same,AC50,[13],22.2 µM (active)
same,AC50,[14],19.7 µM (active)
same,AC50,[15],1.51 µM (active)
same,outcome,[16],inactive
same,outcome,[17],inactive
same,outcome,[18],inactive
same,AC50,[19],9.92 µM (active)
same,AC50,[20],6.8 µM (active)
same,AC50,[6],5.9 µM (active)
ClC(Cl)=C(c1ccc(Cl)cc1)c1ccc(Cl)cc1,outcome,[1],inactive
same,outcome,[2],inactive
same,outcome,[3],inactive
CCC(C)c1cc([N+](=O)[O-])cc([N+](=O)[O-])c1O (stereo not given),AC50,[1],29.4 µM (active)
same,AC50,[2],9.91 µM (active)
same,AC50,[3],53.3 µM (active)
CC(C)(c1ccccc1)c1ccc(O)cc1,outcome,[1],inactive
same,outcome,[2],inactive
same,outcome,[3],inactive
O=C(O)C(F)(F)C(F)(F)C(F)(F)C(F)(F)C(F)(F)C(F)(F)C(F)(F)C(F)(F)C(F)(F)F,AC50,[4],49.1 µM (active) and 45.4 µM (active)
same,AC50,[5],95.5 µM (active) and 50.9 µM (active)
same,AC50,[7],721 nM (active)
O=C(O)C(F)(F)C(F)(F)C(F)(F)C(F)(F)C(F)(F)F,outcome,[4],inactive
same,AC50,[7],1460 nM (active)
C=CC(N)=O,outcome,[11],inactive
same,outcome,[12],inactive
same,outcome,[13],inactive
same,outcome,[14],inactive
same,outcome,[15],inactive
same,outcome,[16],inactive
same,outcome,[17],inactive
same,outcome,[18],inactive
same,outcome,[19],inactive
same,outcome,[20],inactive
O=S(=O)(O)C(F)(F)C(F)(F)C(F)(F)C(F)(F)C(F)(F)C(F)(F)F,outcome,[11],inactive
same,outcome,[12],inactive
same,outcome,[13],inactive
same,outcome,[14],inactive
same,outcome,[4],inactive
same,outcome,[15],inactive
same,outcome,[16],inactive
same,outcome,[17],inactive
same,outcome,[18],inactive
same,outcome,[19],inactive
same,outcome,[20],inactive
same,outcome,[6],inactive
same,AC50,[7],455 nM (active) and 190 nM (active)
CCCCCCCCCc1ccc(O)cc1,AC50,[5],24.1 µM (active)
CCCCCCCCCC[N+](C)(C)CCCCCCCCCC,AC50,[5],63.9 µM (active)
same,AC50,[1],5.89 µM (active)
same,AC50,[2],4.7 µM (active)
same,AC50,[3],10.3 µM (active)
CCOP(=S)(OCC)SCSC(C)(C)C,outcome,[11],inactive
same,outcome,[12],inactive
same,outcome,[13],inactive
same,outcome,[14],inactive
same,outcome,[16],inactive
same,outcome,[17],inactive
same,outcome,[18],inactive
same,outcome,[19],inactive
same,outcome,[20],inactive
same,outcome,[6],inactive
O=S(=O)(O)C(F)(F)C(F)(F)C(F)(F)C(F)(F)F,outcome,[11],inactive
same,outcome,[12],inactive
same,outcome,[13],inactive
same,outcome,[14],inactive
same,outcome,[4],inactive
same,outcome,[15],inactive
same,outcome,[16],inactive
same,outcome,[17],inactive
same,outcome,[18],inactive
same,outcome,[19],inactive
same,outcome,[20],inactive
same,outcome,[6],inactive
same,AC50,[7],788 nM (active)
COc1ccc(O)c(C(C)(C)C)c1,outcome,[4],inactive
same,outcome,[6],inactive
Clc1ccc(C(c2ccccc2Cl)C(Cl)(Cl)Cl)cc1 (stereo not given),outcome,[1],inactive
same,outcome,[2],inactive
same,AC50,[3],50 µM (active)
